Calls of active or inactive are those of the source.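 Rule for the calls: active = compound that boosted calcium signal to a low acetylcholine dose in a dose-dependent way; inactive = the rest.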
Target: Muscarinic acetylcholine receptor M4 (Rattus norvegicus) (UniProt P08485)
Assay: potentiation of acetylcholine response at rM4 – cell-based, analogs, calcium mobilization, Gqi5, SAR follow-up (AID 1923)
Conditions: CHO-K1 rM4/Gqi5, calcium mobilization Fluo-4, ACh EC20

Chain of Muscarinic acetylcholine receptor M4 (Rattus norvegicus) (P08485 whole entry, looked up): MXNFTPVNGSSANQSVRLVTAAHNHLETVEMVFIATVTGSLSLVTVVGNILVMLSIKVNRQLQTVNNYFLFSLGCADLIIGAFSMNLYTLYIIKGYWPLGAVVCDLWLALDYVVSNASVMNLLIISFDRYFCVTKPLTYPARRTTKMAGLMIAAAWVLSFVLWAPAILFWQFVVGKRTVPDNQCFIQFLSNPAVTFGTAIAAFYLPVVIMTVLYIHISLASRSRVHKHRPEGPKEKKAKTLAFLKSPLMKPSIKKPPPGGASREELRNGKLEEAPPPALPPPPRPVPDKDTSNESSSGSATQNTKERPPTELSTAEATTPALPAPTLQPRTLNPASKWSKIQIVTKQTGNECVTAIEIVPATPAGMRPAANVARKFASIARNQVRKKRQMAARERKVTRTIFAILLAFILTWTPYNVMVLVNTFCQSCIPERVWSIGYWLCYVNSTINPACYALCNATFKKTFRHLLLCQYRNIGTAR

Question: How did the outcome turn out when `Cc1cc(OCCN2CCOCC2)nc2sc(C(=O)NC(C)C)c(N)c12` was run?
Answer: active; fitted 7.15 uM

Question: How did the outcome turn out when `COc1ccc(CNC(=O)c2sc3nc(OCCN4CCOCC4)cc(C)c3c2N)cc1` was run?
Answer: active; fitted 6.47 uM

Question: `Cc1cc(OCc2ccccn2)nc2sc(C(=O)NCc3cccc(F)c3F)c(N)c12` was tested. Which outcome did it give?
Answer: active; fitted 5.4 uM

Question: How did the outcome turn out when `CCCCCOc1cc(C)c2c(N)c(C(=O)NCc3ccc(OC)cc3)sc2n1` was run?
Answer: inactive

Question: With `COc1ccc(CNC(=O)c2sc3nc(OCCCN(C)C)cc(C)c3c2N)cc1` as the molecule, how does the outcome read?
Answer: inactive

Question: For `COc1ccc(CNC(=O)c2sc3nc(OC(C)C)cc(C)c3c2N)cc1`, which outcome is on record?
Answer: inactive

Question: With `Cc1cc(OCCN2CCOCC2)nc2sc(C(=O)NC3COC3)c(N)c12` as the molecule, how does the outcome read?
Answer: active; fitted 7.42 uM

Question: Which outcome does the source give for `COc1ccc(CNC(=O)c2sc3nc(OCC4CCCN(C)C4)cc(C)c3c2N)cc1` (configuration not stated) here?
Answer: inactive

Question: Which outcome does the source give for `Cc1cc(OCc2ccccn2)nc2sc(C(=O)NCc3cc(F)ccc3F)c(N)c12` here?
Answer: inactive

Question: Which outcome does the source give for `COc1ccc(CNC(=O)c2sc3nc(OCCN(C)C)cc(C)c3c2N)cc1` here?
Answer: inactive

Question: For `COc1ccc(CNC(=O)c2sc3nc(OCc4ccccn4)cc(C)c3c2N)cc1`, which outcome is on record?
Answer: active; fitted 1.77 uM

Question: For `Cc1cc(OCc2ccncc2)nc2sc(C(=O)NCc3cccc(F)c3F)c(N)c12`, which outcome is on record?
Answer: active; fitted 1.61 uM

Question: For `COc1ccc(CNC(=O)c2sc3nc(OCCN4CCCC4)cc(C)c3c2N)cc1`, which outcome is on record?
Answer: active; fitted 8.24 uM

Question: `Cc1cc(OCCN2CCOCC2)nc2sc(C(=O)NC(C)(C)C)c(N)c12` was tested. Which outcome did it give?
Answer: active; fitted 8.73 uM

Question: Which outcome does the source give for `Cc1cc(OCCCN(C)C)nc2sc(C(=O)NC3COC3)c(N)c12` here?
Answer: active; fitted 2.58 uM

Question: For `COc1ccc(CNC(=O)c2sc3nc(OCc4ccncc4)cc(C)c3c2N)cc1`, which outcome is on record?
Answer: active; fitted 1.97 uM

Question: `Cc1cc(OCCN2CCOCC2)nc2sc(C(=O)Nc3ccccc3)c(N)c12` was tested. Which outcome did it give?
Answer: active; fitted 5.81 uM

Question: How did the outcome turn out when `COc1ccc(CNC(=O)c2sc3nc(OCc4cccnc4)cc(C)c3c2N)cc1` was run?
Answer: active; fitted 2.21 uM

Question: For `COCCCNC(=O)c1sc2nc(OCCN3CCOCC3)cc(C)c2c1N`, which outcome is on record?
Answer: active; fitted 6.25 uM

Question: How did the outcome turn out when `Cc1cc(OCCCN(C)C)nc2sc(C(=O)NCc3cc(F)ccc3F)c(N)c12` was run?
Answer: active; fitted 2.75 uM

Question: `Cc1cc(OCc2ccncc2)nc2sc(C(=O)NCc3cc(F)ccc3F)c(N)c12` was tested. Which outcome did it give?
Answer: active; fitted 1.58 uM

Question: `CCCOc1cc(C)c2c(N)c(C(=O)NCc3ccc(OC)cc3)sc2n1` was tested. Which outcome did it give?
Answer: inactive

— PubChem BioAssay AID1923 (Vanderbilt High Throughput Screening Facility, 2009)
